# Assays:
# Test in all cases: DAPPL (digital affinity profiling via proximity ligation, sequencing); 10 mM Tris-HCl pH 7.5, 50 mM NaCl, 1 mM DTT, 4% glycerol, room temperature, 30 min; GST-TFs on glutathione beads, 16-mer random dsDNA library, 0.1% formaldehyde crosslink after washing; high values mean tight binding
# Conditions in all cases: protein: recombinant; tags: N-terminal GST; dsDNA, one strand shown
# ELF4 = ELF4 (Homo sapiens, UniProt Q99607 1-663)
# Procedure, shortened: (§1)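 Pools were built from human transcription factors expressed in yeast as GST fusions, captured on glutathione beads and DNA-barcoded, along with a tag-only sample. Incubation with 200 nmole of a 16-mer random double-stranded DNA library lasted 30 min at room temperature in Tris/NaCl/DTT/glycerol buffer, and was followed by washing, 0.1% formaldehyde crosslinking, proximity ligation, PCR amplification and Illumina NextSeq500 sequencing. Binding signal is the quotient of each hexamer's read frequency for a factor and its frequency for the tag-only sample.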
# ETV2 = target: T1, ETV2 (Homo sapiens, UniProt O00321 1-342)
# T1 sequence: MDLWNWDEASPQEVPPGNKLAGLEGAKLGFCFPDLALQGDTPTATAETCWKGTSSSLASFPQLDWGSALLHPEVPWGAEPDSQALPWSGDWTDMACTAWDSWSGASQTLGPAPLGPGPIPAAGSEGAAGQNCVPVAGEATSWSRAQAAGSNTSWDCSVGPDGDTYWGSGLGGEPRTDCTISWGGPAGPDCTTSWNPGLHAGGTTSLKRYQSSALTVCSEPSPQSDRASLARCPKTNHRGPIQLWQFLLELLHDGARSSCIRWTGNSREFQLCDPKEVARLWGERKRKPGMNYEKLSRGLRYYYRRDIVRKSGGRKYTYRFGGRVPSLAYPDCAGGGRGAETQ
# Procedure, shortened: as §1
# ELF3 = target: T2, ELF3 (Homo sapiens, UniProt P78545 1-371)
# T2 sequence: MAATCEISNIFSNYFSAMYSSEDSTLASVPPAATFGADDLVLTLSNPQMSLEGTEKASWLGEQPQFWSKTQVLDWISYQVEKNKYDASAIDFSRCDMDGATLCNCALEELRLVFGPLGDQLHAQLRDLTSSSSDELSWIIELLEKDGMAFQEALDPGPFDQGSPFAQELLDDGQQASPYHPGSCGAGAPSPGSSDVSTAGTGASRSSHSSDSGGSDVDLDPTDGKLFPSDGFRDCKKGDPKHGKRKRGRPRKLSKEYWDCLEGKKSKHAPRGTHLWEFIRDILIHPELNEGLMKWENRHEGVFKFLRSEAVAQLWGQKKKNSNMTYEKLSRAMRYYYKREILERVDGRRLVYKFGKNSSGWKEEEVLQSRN
# Procedure, shortened: as §1
# ETV1 = ETV1 (Homo sapiens, UniProt P50549 1-477)
# Chain of ETV1 (P50549 whole entry): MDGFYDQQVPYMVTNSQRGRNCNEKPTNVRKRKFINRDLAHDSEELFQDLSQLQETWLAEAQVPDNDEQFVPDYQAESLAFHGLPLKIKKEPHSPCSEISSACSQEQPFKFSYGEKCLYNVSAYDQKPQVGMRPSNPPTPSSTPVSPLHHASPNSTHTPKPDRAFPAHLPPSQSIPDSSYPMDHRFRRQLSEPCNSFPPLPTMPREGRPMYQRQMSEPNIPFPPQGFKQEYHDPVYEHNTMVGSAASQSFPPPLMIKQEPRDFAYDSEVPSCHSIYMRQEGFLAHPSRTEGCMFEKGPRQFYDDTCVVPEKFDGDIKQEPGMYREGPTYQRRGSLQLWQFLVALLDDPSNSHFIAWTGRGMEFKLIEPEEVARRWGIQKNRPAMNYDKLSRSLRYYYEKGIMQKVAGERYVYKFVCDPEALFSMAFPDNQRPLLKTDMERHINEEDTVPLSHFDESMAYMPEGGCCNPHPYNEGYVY
# Procedure, shortened: as §1
# ERF = target: T3, ERF (Homo sapiens, UniProt P50548 1-548)
# T3 sequence: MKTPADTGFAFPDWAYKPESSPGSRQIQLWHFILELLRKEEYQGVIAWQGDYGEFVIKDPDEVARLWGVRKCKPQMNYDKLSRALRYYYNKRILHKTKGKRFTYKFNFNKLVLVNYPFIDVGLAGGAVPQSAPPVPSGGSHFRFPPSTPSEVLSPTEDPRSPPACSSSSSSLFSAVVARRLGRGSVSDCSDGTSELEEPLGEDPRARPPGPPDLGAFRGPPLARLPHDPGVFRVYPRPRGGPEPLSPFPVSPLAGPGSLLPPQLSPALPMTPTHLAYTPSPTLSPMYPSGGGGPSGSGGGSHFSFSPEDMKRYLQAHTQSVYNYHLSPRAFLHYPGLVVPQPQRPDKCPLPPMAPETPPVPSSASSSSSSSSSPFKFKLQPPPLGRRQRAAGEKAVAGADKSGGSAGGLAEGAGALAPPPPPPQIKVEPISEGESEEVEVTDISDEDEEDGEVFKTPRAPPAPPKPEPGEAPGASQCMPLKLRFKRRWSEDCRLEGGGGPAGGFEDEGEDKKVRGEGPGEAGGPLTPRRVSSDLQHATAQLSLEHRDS
# Procedure, shortened: as §1
# ETV3L = target: T4, ETV3L (Homo sapiens, UniProt Q6ZN32 1-361)
# T4 sequence: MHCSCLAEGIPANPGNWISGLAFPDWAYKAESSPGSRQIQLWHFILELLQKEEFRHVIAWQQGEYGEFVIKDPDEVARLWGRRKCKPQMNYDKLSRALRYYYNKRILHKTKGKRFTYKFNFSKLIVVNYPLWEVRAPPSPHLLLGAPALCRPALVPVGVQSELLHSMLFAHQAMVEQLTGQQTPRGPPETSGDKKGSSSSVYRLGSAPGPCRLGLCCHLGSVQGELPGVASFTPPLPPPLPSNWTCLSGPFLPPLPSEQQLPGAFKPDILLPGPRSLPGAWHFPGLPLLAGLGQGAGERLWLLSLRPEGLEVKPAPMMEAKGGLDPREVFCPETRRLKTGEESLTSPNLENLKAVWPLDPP
# Procedure, shortened: as §1
# ETS2 = target: T5, ETS2 (Homo sapiens, UniProt P15036 1-469)
# T5 sequence: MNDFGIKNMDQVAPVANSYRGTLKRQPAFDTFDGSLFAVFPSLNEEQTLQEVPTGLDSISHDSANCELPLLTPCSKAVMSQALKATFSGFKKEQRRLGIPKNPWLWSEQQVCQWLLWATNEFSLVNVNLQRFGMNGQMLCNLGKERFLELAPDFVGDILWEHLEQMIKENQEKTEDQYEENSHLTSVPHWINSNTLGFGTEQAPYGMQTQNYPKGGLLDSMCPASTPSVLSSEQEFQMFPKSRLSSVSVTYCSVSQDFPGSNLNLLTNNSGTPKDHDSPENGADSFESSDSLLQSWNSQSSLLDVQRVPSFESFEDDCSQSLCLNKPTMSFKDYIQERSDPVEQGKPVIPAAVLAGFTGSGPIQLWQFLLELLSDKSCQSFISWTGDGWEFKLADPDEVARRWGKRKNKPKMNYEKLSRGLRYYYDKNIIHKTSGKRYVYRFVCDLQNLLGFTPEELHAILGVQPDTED
# Procedure, shortened: as §1
# ETV7 = target: T6, ETV7 (Homo sapiens, UniProt Q9Y603 1-341)
# T6 sequence: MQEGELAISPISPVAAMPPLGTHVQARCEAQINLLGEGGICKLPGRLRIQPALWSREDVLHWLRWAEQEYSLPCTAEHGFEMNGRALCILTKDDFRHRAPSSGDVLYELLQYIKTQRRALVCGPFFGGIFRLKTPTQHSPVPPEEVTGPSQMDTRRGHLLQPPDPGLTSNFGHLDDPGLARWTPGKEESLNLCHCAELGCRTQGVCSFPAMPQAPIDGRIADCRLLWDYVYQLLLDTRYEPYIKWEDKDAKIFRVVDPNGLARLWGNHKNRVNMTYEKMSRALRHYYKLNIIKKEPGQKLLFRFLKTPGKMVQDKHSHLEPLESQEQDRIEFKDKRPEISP
# Procedure, shortened: as §1
# ETV3 = target: T7, ETV3 (Homo sapiens, UniProt P41162-2 1-143)
# T7 sequence: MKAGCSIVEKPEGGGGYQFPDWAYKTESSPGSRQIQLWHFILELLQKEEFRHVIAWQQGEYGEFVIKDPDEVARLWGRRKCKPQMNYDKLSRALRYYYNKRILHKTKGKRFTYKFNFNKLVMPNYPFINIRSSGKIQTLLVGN
# Procedure, shortened: as §1
# ETV6 = ETV6 (Homo sapiens, UniProt P41212 1-452)
# Chain of ETV6 (P41212 whole entry): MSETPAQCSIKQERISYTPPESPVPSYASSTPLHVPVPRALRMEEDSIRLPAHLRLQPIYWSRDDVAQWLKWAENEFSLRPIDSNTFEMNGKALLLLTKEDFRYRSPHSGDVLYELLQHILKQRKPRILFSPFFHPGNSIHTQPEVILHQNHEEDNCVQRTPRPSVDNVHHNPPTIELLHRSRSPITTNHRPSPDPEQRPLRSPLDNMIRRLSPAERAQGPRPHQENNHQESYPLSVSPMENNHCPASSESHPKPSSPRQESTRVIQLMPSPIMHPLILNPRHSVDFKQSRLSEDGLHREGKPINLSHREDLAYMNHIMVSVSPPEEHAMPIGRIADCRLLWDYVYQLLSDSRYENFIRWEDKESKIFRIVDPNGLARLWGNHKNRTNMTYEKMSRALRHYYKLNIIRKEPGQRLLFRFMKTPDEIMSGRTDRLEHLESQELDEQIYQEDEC
# Procedure, shortened: as §1
# Chain of ELF4 (Q99607 whole entry, the tested form may be a part): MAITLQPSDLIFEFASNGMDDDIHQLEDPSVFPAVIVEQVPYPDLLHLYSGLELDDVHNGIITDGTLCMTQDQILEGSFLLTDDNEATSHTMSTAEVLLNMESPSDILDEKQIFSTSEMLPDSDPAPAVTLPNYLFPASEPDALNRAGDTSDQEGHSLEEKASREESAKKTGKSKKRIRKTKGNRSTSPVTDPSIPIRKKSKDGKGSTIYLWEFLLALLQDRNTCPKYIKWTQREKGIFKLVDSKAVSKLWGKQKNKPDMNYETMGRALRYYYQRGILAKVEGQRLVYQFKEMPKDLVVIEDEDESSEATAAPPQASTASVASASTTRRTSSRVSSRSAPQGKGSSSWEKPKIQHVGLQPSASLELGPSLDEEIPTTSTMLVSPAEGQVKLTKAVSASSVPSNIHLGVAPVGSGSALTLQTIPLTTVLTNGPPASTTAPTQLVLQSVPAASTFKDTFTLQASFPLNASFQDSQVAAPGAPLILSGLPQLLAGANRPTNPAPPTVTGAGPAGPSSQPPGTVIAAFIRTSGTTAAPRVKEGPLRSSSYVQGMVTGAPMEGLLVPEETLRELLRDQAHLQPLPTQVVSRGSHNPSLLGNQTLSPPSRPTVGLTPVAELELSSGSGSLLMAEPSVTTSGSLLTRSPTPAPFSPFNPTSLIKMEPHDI
sequence,measurement,setting,value
GGAAGA,binding signal,ELF4,"1.06 fold enrichment (6-mer frequency, TF over GST control)"
same,binding signal,ETV2,"1.09 fold enrichment (6-mer frequency, TF over GST control)"
same,binding signal,ELF3,"1.19 fold enrichment (6-mer frequency, TF over GST control)"
same,binding signal,ETV1,"1.2 fold enrichment (6-mer frequency, TF over GST control)"
same,binding signal,ERF,"1.03 fold enrichment (6-mer frequency, TF over GST control)"
same,binding signal,ETV3L,"1.14 fold enrichment (6-mer frequency, TF over GST control)"
same,binding signal,ETS2,"1.18 fold enrichment (6-mer frequency, TF over GST control)"
same,binding signal,ETV7,"1.13 fold enrichment (6-mer frequency, TF over GST control)"
same,binding signal,ETV3,"1.24 fold enrichment (6-mer frequency, TF over GST control)"
same,binding signal,ETV6,"1.26 fold enrichment (6-mer frequency, TF over GST control)"

# Reference: publication PMC7862700, “An all-to-all approach to the identification of sequence-specific readers for epigenetic DNA modifications on cytosine”
